# In PubChem BioAssay (NCATS):
# Results filed as inconclusive are left out. Unmarked numbers belong to inactive results. The call rests on the fitted dose curve; in most records, active means well fitted curve in the direction sought with a large enough effect; inconclusive means small, poorly fitted or top-dose-only effect, or another doubt; inactive means no such curve, though single readings can be large; an effect the other way counts as inactive or inconclusive.
# Assay: qHTS of pediatric cancer cell lines to identify multiple opportunities for drug repurposing: Primary screen for RD cells (AID 1347104);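 further: plate controls were DMSO for no effect and bortezomib for full effect; nearly all actives have a fitted effect of over 55% in size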
# Settings: RD rhabdomyosarcoma viability, CellTiter-Glo luminescence, 48 h; series mostly up to 46 µM; activity change, negative = cytotoxic: at the top concentration
# Outline: (§1)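 Primary screen of approved and investigational compounds on cells in growth media at 37 degrees C, 5% CO2. MIPE set at 11-point and NPC set at 8-point dilutions; viability scored by ATP-based luminescence at 48 hours.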
row,SMILES,"activity change, negative = cytotoxic [%]"
1,CO/N=C(/C(=O)N[C@@H]1C(=O)N2C(C(=O)[O-])=C(C[n+]3ccn4ncccc43)CS[C@H]12)c1nsc(N)n1,15
2,C/C(=N\O)[C@@H](C)NCC(C)(C)CN[C@H](C)/C(C)=N/O,3.31
3,CNC[C@H](O)[C@@H](O)[C@H](O)[C@H](O)CO,6.21
4,COc1ccc(CCC(C)=O)cc1,5.07
5,Cc1ccccc1C(=O)N1CC/C(=N\OS(=O)(=O)O)c2ccc(Cl)cc21,0.547
6,CCn1ccc(NS(=O)(=O)c2ccc(N)cc2)nc1=O,17.1
7,O=C(O)/C=C(\CC(=O)O)C(=O)O,13.8
8,[O-][n+]1cccc(/C(Cl)=N/OC[C@@H](O)CN2CCCCC2)c1,5.21
9,CC1CC(=O)NN=C1c1ccc(NCC(C)(C)NCC(O)COc2cc(Cl)ccc2C#N)cc1 (configuration not stated),-3.48

# Assay: qHTS of pediatric cancer cell lines to identify multiple opportunities for drug repurposing: Primary screen for MG 63 (6-TG R) cells (AID 1347105); further: on the % scale 0 is the no-effect control and ±100 the full control effect; nearly all actives have a fitted effect of over 50% in size
# Settings: MG 63 (6-TG R) viability, CellTiter-Glo, 48 h; series mostly up to 46 µM; activity change, negative = cytotoxic: at the top concentration
# Outline: as §1
row,SMILES,"activity change, negative = cytotoxic"
1,Cn1c(=O)c2c(ncn2CC(=O)O)n(C)c1=O,2.04%
2,O=[N+]([O-])c1nccn1CO[C@@H](CO)[C@H](O)CO,25.8%
3,CC(=O)OCC(=O)Nc1cc(C#N)cc(NC(=O)COC(C)=O)c1Cl,-9.9%
4,CC1(C)O[C@@H]2C[C@H]3[C@@H]4C[C@H](F)C5=CC(=O)C=C[C@]5(C)[C@@]4(F)[C@@H](O)C[C@]3(C)[C@]2(C(=O)CO)O1,-11.8%
5,CCCC(=O)Nc1ccc(O)c(C(C)=O)c1,-8.29%
6,O=[N+]([O-])c1cncn1CCN1CCOCC1,48.6%
7,CCOc1ncc(F)c(=O)[nH]1,-18%
8,CCc1cc(S(=O)(=O)O)c2cc(C(C)C)cccc1-2,-20.5%
9,Cc1ccccc1N1CCN(CCc2nnc3n2CCCC3)CC1,-30%
10,CN1C(=O)c2ccccc2C1=O,-21.6% [at 92.7 µM]
11,Nc1nnnn1-c1ccccc1,-19.1%
12,CCOC(=O)c1ccc(NC(=O)CN2CCCCC2)cc1,-17.5%
13,Brc1ccccc1-c1ccccc1,-17.9% [at 92.7 µM]
14,CCNC(=O)NCCCOc1cccc(CN2CCCCC2)c1,-21.5%
15,CO/N=C(/C(=O)N[C@@H]1C(=O)N2C(C(=O)OCOC(=O)C(C)(C)C)=C(C)CS[C@H]12)c1csc(N)n1,-12.5%
16,Cc1c(N)cccc1C(F)(F)F,3.77%
17,OC[C@]1(O)OC[C@@H](O)[C@H](O)[C@@H]1O,9.06%
18,COC(=O)c1cc(Cl)ccc1OC,-10.5%
19,CCCc1ncc(C(=O)O)s1,-13.4%

row,SMILES,"activity change, negative = cytotoxic"
1,CCOc1ccc(NS(=O)(=O)c2ccc(N)cc2)nn1,8.08%
2,CCCc1c2oc(C(=O)O)cc(=O)c2cc2c(=O)cc(C(=O)O)n(CC)c12,-9.01%
3,O=C(O)Cn1cnnn1,2.89%
4,COc1cc(OC)nc(O[C@H](C(=O)O)C(OC)(c2ccccc2)c2ccccc2)n1,-20.5%
5,CCCCCCCCCCCCCCCCCCN(C)C,-15.5%
6,C=C(C)C(=O)OCC(O)CO (configuration not stated),-6.88%
7,CNC(=O)c1c(I)c(NC(C)=O)c(I)c(C(=O)O)c1I,-22.3%
8,Cc1nc([N+](=O)[O-])cn1-c1ccc([N+](=O)[O-])cc1,33.6%
9,O=C(CCCCCCCCC#CI)Oc1ccccc1,0.106%
10,C=CC[N+]1([C@H]2C[C@H]3[C@@H]4CC[C@H]5C[C@H](OC(C)=O)[C@@H](N6CCCCC6)C[C@]5(C)[C@H]4CC[C@]3(C)[C@H]2OC(=O)CC)CCCCC1,8.04%
11,CO/N=C(/C(=O)N[C@@H]1C(=O)N2C(C(=O)[O-])=C(C[n+]3ccn4ncccc43)CS[C@H]12)c1nsc(N)n1,-1.24%
12,C/C(=N\O)[C@@H](C)NCC(C)(C)CN[C@H](C)/C(C)=N/O,-2.16%
13,CNC[C@H](O)[C@@H](O)[C@H](O)[C@H](O)CO,-21.5%
14,COc1ccc(CCC(C)=O)cc1,-17.6%
15,Cc1ccccc1C(=O)N1CC/C(=N\OS(=O)(=O)O)c2ccc(Cl)cc21,5.45%
16,CCn1ccc(NS(=O)(=O)c2ccc(N)cc2)nc1=O,2.1%
17,O=C(O)/C=C(\CC(=O)O)C(=O)O,10.5%
18,[O-][n+]1cccc(/C(Cl)=N/OC[C@@H](O)CN2CCCCC2)c1,5.56%
19,CC1CC(=O)NN=C1c1ccc(NCC(C)(C)NCC(O)COc2cc(Cl)ccc2C#N)cc1 (configuration not stated),-6.9%
